According to the supplement of paper PMC10933113:
Where a name gives a salt, the structure may show the parent alone. ± gives the uncertainty stated by the source.

What follows are molecules tested on THP-1 (assay: CD86 surface expression induction over DMSO control (% over DMSO); higher = stronger dendritic cell activation). Settings: exposure time: 24 h.
Protocol: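 hCLAT-like CD54 and CD86 surface expression on THP1 cells after 24 h exposure at a single concentration (highest non-cytotoxic concentration, or 100-200 µM if not cytotoxic). Flow cytometry (iQue) was run on 5,000 live cells.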

`c1ccc2c(c1)OCC(C1=NCCN1)O2` (centres undefined) [Idazoxan] (10 µM) and `c1ccc2sc(SNC3CCCCC3)nc2c1` [N-Cyclohexyl-2-benzothiazolesulfenamide] (100 µM) are within error of each other in “CD86 surface expression induction” value: -10.6 ± 13 for the first, 8.63 ± 9.4 for the second.

First: Cc1ccc2c(c1N)C(=O)c1ccccc1C2=O [1-Amino-2-methylanthraquinone] (100 µM)
Second: O=C1C=CC(=O)c2ccccc21 (10 µM)
The “CD86 surface expression induction” value of the first is lower: 102 ± 24 for the first, 366 ± 22 for the second.

Compared with `CCc1cccc(CC)c1N(COC)C(=O)CCl` [Alachlor] (100 µM), `CCCCOCN(C(=O)CCl)c1c(CC)cccc1CC` [Butachlor] (10 µM) is lower in “CD86 surface expression induction” value: 22.3 ± 7.5 for the first, -11.7 ± 10 for the second.

`CCNc1nc(NC(C)(C)C)nc(SC)n1` [Terbutryn] (100 µM) and `COc1ccc(O)c(C(C)(C)C)c1` [2-tert-Butyl-4-methoxyphenol] (200 µM) are within error of each other in “CD86 surface expression induction” value: 0.6 ± 2.4 for the first, -4.34 ± 6.1 for the second.

`Nc1ccc(Cl)cc1N` [4-Chloro-1,2-diaminobenzene*] (200 µM) and `Nc1ccc([N+](=O)[O-])cc1N` [4-Nitro-1,2-phenylenediamine] (100 µM) are within error of each other in “CD86 surface expression induction” value: 71.3 ± 120 for the first, -1.29 ± 1.9 for the second.

First: COc1ccc(C(c2ccc(OC)cc2)C(Cl)(Cl)Cl)cc1 [Methoxychlor] (200 µM)
Second: c1cc(OCC2CO2)ccc1Cc1ccc(OCC2CO2)cc1 (centres undefined) [Bis[4-(glycidyloxy)phenyl]methane] (100 µM)
The “CD86 surface expression induction” value of the first is higher: 70.8 ± 55 for the first, 7.56 ± 6.6 for the second.

`O=[N+]([O-])c1cc([N+](=O)[O-])c2ccccc2c1` [1,3-Dinitronaphthalene] (200 µM) and `O=C(O)c1ccccc1C(=O)Nc1cccc2ccccc12` [Naptalam*] (200 µM) are within error of each other in “CD86 surface expression induction” value: 2.95 ± 4.5 for the first, 78.5 ± 110 for the second.

`CS/C(C)=N\OC(=O)N(C)SN(C)C(=O)O/N=C(\C)SC` [Thiodicarb] (10 µM) and `CC(C)OC(=S)S` [Proxan-sodium] (10 µM) are within error of each other in “CD86 surface expression induction” value: -14.6 ± 7.8 for the first, -16.7 ± 6.5 for the second.

`CN1C[C@H](C(=O)N[C@]2(C)O[C@@]3(O)[C@@H]4CCCN4C(=O)[C@H](Cc4ccccc4)N3C2=O)C=C2c3cccc4[nH]cc(c34)C[C@H]21` [Ergotamine D-tartrate*] (79 µM) and `O=C1OC(CCN2CCCCC2)OC1(c1ccccc1)c1ccccc1` (centres undefined) [Pipoxolan hydrochloride] (100 µM) are within error of each other in “CD86 surface expression induction” value: 63 ± 77 for the first, 98.2 ± 160 for the second.

Going from `Nc1ccc(N)cc1` [1,4-Benzenediamine] (10 µM) to `Nc1ccc(-c2ccccc2)cc1` [4-Biphenylamine hydrochloride] (100 µM), the “CD86 surface expression induction” value falls from 29 to -3.55 ± 5.8.

`N#C/C=C/C#N` [Fumaronitrile] (10 µM) and `CCCCNC(=O)OCC#CI` [Carbamic acid, butyl-, 3-iodo-2-propynyl ester] (10 µM) are within error of each other in “CD86 surface expression induction” value: -2.66 ± 6.7 for the first, -9.06 ± 2.4 for the second.

Compared with `NNC(N)=S` [Thiosemicarbazide] (10 µM), `NNCc1ccccc1` (100 µM) is higher in “CD86 surface expression induction” value: -15.6 ± 6.4 for the first, 2.81 ± 0.59 for the second.

`ClC1=C(Cl)C2(Cl)C3C(Cl)C(Cl)CC3C1(Cl)C2(Cl)Cl` (centres undefined) [Chlordane] (200 µM) and `O=[N+]([O-])c1c(Cl)c(Cl)c(Cl)c(Cl)c1Cl` [Pentachloronitrobenzene] (100 µM) are within error of each other in “CD86 surface expression induction” value: 33.3 ± 45 for the first, 55.3 ± 53 for the second.

`COc1ccc2[nH]cc(CCN(C(C)C)C(C)C)c2c1` [5-Methoxy-N,N-diisopropyltryptamine hydrochloride] (224.7 µM) and `NCCc1ccc(O)cc1` [Tyramine] (100 µM) are within error of each other in “CD86 surface expression induction” value: -4.94 ± 3.2 for the first, -4.16 ± 4.5 for the second.

`O=C(CCl)CCl` [1,3-Dichloropropanone] (200 µM) and `COP(=O)(OC)OC(Br)C(Cl)(Cl)Br` (centres undefined) [Naled] (100 µM) are within error of each other in “CD86 surface expression induction” value: 16.5 ± 17 for the first, 30.5 ± 5.4 for the second.

`C[C@@H]1O[C@@H](O[C@H]2C[C@@H](O)[C@]3(CO)[C@H]4[C@H](O)C[C@]5(C)[C@@H](C6=CC(=O)OC6)CC[C@]5(O)[C@@H]4CC[C@]3(O)C2)[C@H](O)[C@H](O)[C@H]1O` [Ouabain] (10 µM) and `C[C@]12CC[C@H](O)C[C@H]1CC[C@@H]1[C@@H]2C[C@@H](O)[C@]2(C)[C@@H](C3=CC(=O)OC3)CC[C@]12O` [Digoxigenin] (10 µM) are within error of each other in “CD86 surface expression induction” value: 51.7 ± 16 for the first, 46.8 ± 22 for the second.

Compared with `OCc1ccco1` [Furfuryl alcohol] (201 µM), `S=C=NCc1ccccc1` (10 µM) is higher in “CD86 surface expression induction” value: 5.82 ± 11 for the first, 64.3 ± 6.8 for the second.

First: CCOP(=S)(OCC)Oc1cnc2ccccc2n1 [Quinalphos] (200 µM)
Second: CCOP(=S)(OCC)SC(CCl)N1C(=O)c2ccccc2C1=O (centres undefined) [Dialifor] (100 µM)
The “CD86 surface expression induction” value of the first is lower: -2.83 ± 2.4 for the first, 0.69 ± 0.85 for the second.

`Cc1ccc(N=C=O)cc1N=C=O` [Toluene-2,4-diisocyanate] (100 µM) and `COP(=S)(OC)Oc1nc(Cl)c(Cl)cc1Cl` [Chlorpyrifos-methyl] (200 µM) are within error of each other in “CD86 surface expression induction” value: 3.76 ± 8.7 for the first, 17.7 ± 42 for the second.

In the case of `c1ccc(Nc2ccc(Nc3ccccc3)cc2)cc1` [N,N'-Diphenyl-p-phenylenediamine] (200 µM), the “CD86 surface expression induction” value is reported as -11.2 ± 8.1.
